Measurements: PubChem BioAssay (NCI)
Compounds without any hit were thinned out: in the full panel of roughly 83,000, 20% have a hit.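 Growth was measured after 48 h exposure to one concentration of compound in 96-well plates. Values under 10 count as active.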 Active and inactive are the calls of the source.

How the values were obtained:
Assay in all cases: NCI-60 one-dose screen, 48 h (100 = growth as untreated, 0 = no growth, -100 = all killed)
Settings in all cases: 10 µM unless noted
SR leukemia = system: SR leukemia
RPMI-8226 leukemia = system: RPMI-8226 leukemia
OVCAR-8 ovarian = system: OVCAR-8 ovarian
OVCAR-5 ovarian = system: OVCAR-5 ovarian
OVCAR-4 ovarian = system: OVCAR-4 ovarian
SK-OV-3 ovarian = system: SK-OV-3 ovarian
IGROV1 ovarian = system: IGROV1 ovarian
OVCAR-3 ovarian = system: OVCAR-3 ovarian
HS 578T breast = system: HS 578T breast
NCI/ADR-RES ovarian = system: NCI/ADR-RES ovarian

Measured: growth

O=C(Oc1ccc(CCl)cc1)c1ccccc1
active: SR leukemia -43.7% | RPMI-8226 leukemia -50.2% | OVCAR-8 ovarian -84.5% | OVCAR-5 ovarian -85.2% | OVCAR-4 ovarian -83.1% | SK-OV-3 ovarian -100% | IGROV1 ovarian -81.4% | OVCAR-3 ovarian -97.3% | HS 578T breast -13.4% | NCI/ADR-RES ovarian -63.7%

C=C(CNCCc1ccc(O)cc1)[C@@H]1CC[C@]2(CO)CC[C@]3(C)[C@H](CC[C@@H]4[C@@]5(C)CCC(=O)C(C)(C)[C@@H]5CC[C@]43C)[C@@H]12
active: SR leukemia -24.9% | RPMI-8226 leukemia -12.2% | OVCAR-8 ovarian -70.3%
inactive: OVCAR-5 ovarian 90% | OVCAR-4 ovarian 58.1% | SK-OV-3 ovarian 92.4% | IGROV1 ovarian 30.9% | OVCAR-3 ovarian 39.7% | HS 578T breast 51.9% | NCI/ADR-RES ovarian 33%

COc1ccc(C(=O)Cn2c(C(=O)c3ccc(OC)cc3)nc3ccccc32)cc1
active: RPMI-8226 leukemia -7.09% | OVCAR-3 ovarian -10.4% | HS 578T breast -12% | NCI/ADR-RES ovarian -24.1%
inactive: SR leukemia 16.4% | OVCAR-8 ovarian 31.3% | OVCAR-5 ovarian 56.9% | OVCAR-4 ovarian 47.6% | SK-OV-3 ovarian 67.1% | IGROV1 ovarian 26.9%

CO[C@H]1CC(=O)n2c3ccccc3c3c4c(c5c6ccccc6n1c5c32)C(=O)NC4=O
inactive: SR leukemia 20.8% | RPMI-8226 leukemia 88% | OVCAR-8 ovarian 37.1% | OVCAR-5 ovarian 120% | OVCAR-4 ovarian 24.6% | SK-OV-3 ovarian 68.1% | IGROV1 ovarian 37.3% | OVCAR-3 ovarian 56.1% | HS 578T breast 27.6% | NCI/ADR-RES ovarian 36.2%

O=C1/C(=C2\SC(=S)N(C3CC3)C2=O)SC(=S)N1C1CC1
inactive: SR leukemia 105% | RPMI-8226 leukemia 102% | OVCAR-8 ovarian 103% | OVCAR-5 ovarian 98.5% | OVCAR-4 ovarian 97.2% | SK-OV-3 ovarian 109% | IGROV1 ovarian 95.5% | OVCAR-3 ovarian 107% | HS 578T breast 97.4% | NCI/ADR-RES ovarian 102%

C/C(Cc1ccc(Cl)cc1)=C(\c1ccc(OCCCN(C)C)cc1)c1ccc(OC(=O)Cc2ccccc2)cc1
inactive: SR leukemia 77.3% | RPMI-8226 leukemia 105% | OVCAR-8 ovarian 113% | OVCAR-5 ovarian 105% | OVCAR-4 ovarian 107% | SK-OV-3 ovarian 85.6% | IGROV1 ovarian 106% | OVCAR-3 ovarian 101% | HS 578T breast 105% | NCI/ADR-RES ovarian 103%

COc1cc(C2C(C(=O)OCc3ccccc3)=C(C)NC(C)=C2C(=O)OCc2ccccc2)cc(OC)c1OC
active: SR leukemia 4.89% | RPMI-8226 leukemia -0.546%
inactive: OVCAR-8 ovarian 34% | OVCAR-5 ovarian 68.5% | OVCAR-4 ovarian 37.6% | SK-OV-3 ovarian 27.5% | IGROV1 ovarian 38.7% | OVCAR-3 ovarian 35.7% | HS 578T breast 46.4% | NCI/ADR-RES ovarian 26.1%

O=C(N/N=C\c1cccc([N+](=O)[O-])c1)N/N=C/c1cccc([N+](=O)[O-])c1
inactive: SR leukemia 109% | RPMI-8226 leukemia 97.1% | OVCAR-8 ovarian 101% | OVCAR-5 ovarian 114% | OVCAR-4 ovarian 105% | SK-OV-3 ovarian 101% | IGROV1 ovarian 107% | OVCAR-3 ovarian 112% | HS 578T breast 97.9% | NCI/ADR-RES ovarian 106%

CCCCCCCCCCCCCCCCCCOc1ccccc1CC(=O)NCC[N+]1(C)CCCCC1
active: IGROV1 ovarian -8.66%
inactive: SR leukemia 26.3% | RPMI-8226 leukemia 50.9% | OVCAR-8 ovarian 57.1% | OVCAR-5 ovarian 30% | OVCAR-4 ovarian 40.3% | SK-OV-3 ovarian 77% | OVCAR-3 ovarian 46.5% | HS 578T breast 61.8% | NCI/ADR-RES ovarian 104%

CCOC(=O)C(Cc1ccc(OC)cc1)C(=O)OCC
active: RPMI-8226 leukemia 0.799% | OVCAR-3 ovarian 2.41% | HS 578T breast 6.32%
inactive: SR leukemia 11.6% | OVCAR-8 ovarian 26.4% | OVCAR-5 ovarian 72% | OVCAR-4 ovarian 56.4% | SK-OV-3 ovarian 50% | IGROV1 ovarian 28.1% | NCI/ADR-RES ovarian 17.9%

Cc1ccccc1Nc1cc(O)c2c(=O)cc(-c3ccccc3)oc2c1
active: SR leukemia 7.93% | OVCAR-3 ovarian -4.27% | NCI/ADR-RES ovarian 4.9%
inactive: RPMI-8226 leukemia 29.7% | OVCAR-8 ovarian 52.5% | OVCAR-5 ovarian 89.2% | OVCAR-4 ovarian 53.1% | SK-OV-3 ovarian 59.3% | IGROV1 ovarian 45.3% | HS 578T breast 44.7%

Cc1ccc(NC(=O)Cn2c(Br)nc3c2c(=O)n(C)c(=O)n3C)cc1
inactive: SR leukemia 12% | RPMI-8226 leukemia 38.5% | OVCAR-8 ovarian 28.4% | OVCAR-5 ovarian 27.9% | IGROV1 ovarian 33.1%
active: OVCAR-4 ovarian -44.9% | SK-OV-3 ovarian 5.9% | OVCAR-3 ovarian -19.8% | HS 578T breast 8.55% | NCI/ADR-RES ovarian 4.04%

O=C(Nc1ccc(Cl)cc1)Oc1c(Cl)c(Cl)c(Cl)c(Cl)c1Cl
inactive: SR leukemia 93.6% | RPMI-8226 leukemia 90.5% | OVCAR-8 ovarian 99.9% | OVCAR-5 ovarian 94.6% | OVCAR-4 ovarian 88.6% | SK-OV-3 ovarian 90% | IGROV1 ovarian 85.9% | OVCAR-3 ovarian 98.8% | HS 578T breast 87.8% | NCI/ADR-RES ovarian 94%

COc1ccc(/C=C/c2c(C(=O)/C=C/c3ccccc3)c(C)nc3ccccc23)cc1
active: RPMI-8226 leukemia 0.598% | OVCAR-8 ovarian 0.97% | OVCAR-5 ovarian -29.3% | IGROV1 ovarian 6.06% | OVCAR-3 ovarian -22.4% | NCI/ADR-RES ovarian 3.63%
inactive: SR leukemia 10.7% | OVCAR-4 ovarian 37.2% | SK-OV-3 ovarian 63.6% | HS 578T breast 38.2%

Oc1c(CN2CCCC2)cc(CSCc2ccccc2)c2cccnc12
active: SR leukemia -7.76% | RPMI-8226 leukemia 7.56% | OVCAR-8 ovarian 7.91% | OVCAR-4 ovarian -2.42% | SK-OV-3 ovarian -15.6% | IGROV1 ovarian -3.98% | OVCAR-3 ovarian 5.77% | NCI/ADR-RES ovarian -46.4%
inactive: OVCAR-5 ovarian 41.8% | HS 578T breast 64.5%

CSc1nn2c(-c3ccc4ccccc4c3)ccnc2c1C#N
active: OVCAR-4 ovarian 1.79% | OVCAR-3 ovarian -26% | NCI/ADR-RES ovarian 2.07%
inactive: SR leukemia 13.8% | RPMI-8226 leukemia 24.1% | OVCAR-8 ovarian 23% | OVCAR-5 ovarian 46.7% | SK-OV-3 ovarian 12.8% | IGROV1 ovarian 20.5% | HS 578T breast 33.6%

Cc1ccc(S(=O)(=O)c2nc(-c3ccccc3)oc2Sc2nc3ccccc3s2)cc1
inactive: SR leukemia 15.5% | RPMI-8226 leukemia 56.7% | OVCAR-8 ovarian 60% | OVCAR-5 ovarian 124% | OVCAR-4 ovarian 55.5% | SK-OV-3 ovarian 116% | IGROV1 ovarian 80% | OVCAR-3 ovarian 77.9% | HS 578T breast 101% | NCI/ADR-RES ovarian 70.7%

Oc1c(CN2CCOCC2)cc(COCc2ccccc2)c2cccnc12
active: SK-OV-3 ovarian 9.56% | NCI/ADR-RES ovarian 7.42%
inactive: SR leukemia 13.4% | RPMI-8226 leukemia 29.1% | OVCAR-8 ovarian 14.5% | OVCAR-5 ovarian 37.8% | OVCAR-4 ovarian 24.5% | IGROV1 ovarian 16.2% | OVCAR-3 ovarian 19.7% | HS 578T breast 68.4%

O=C(/C=C/c1cccc(Cl)c1Cl)Nc1ncc(Cc2ccccc2Cl)s1
inactive: SR leukemia 19.1% | RPMI-8226 leukemia 35.4% | OVCAR-8 ovarian 73.6% | OVCAR-5 ovarian 80.1% | OVCAR-4 ovarian 70.2% | SK-OV-3 ovarian 70.4% | IGROV1 ovarian 39.3% | OVCAR-3 ovarian 11.3% | HS 578T breast 38% | NCI/ADR-RES ovarian 31%

S=c1nc2oc(-c3ccccc3)c(-c3ccccc3)c2c(/N=C\c2ccco2)[nH]1
inactive: SR leukemia 86.3% | RPMI-8226 leukemia 97.6% | OVCAR-8 ovarian 97.4% | OVCAR-5 ovarian 87.7% | OVCAR-4 ovarian 93.6% | SK-OV-3 ovarian 109% | IGROV1 ovarian 101% | OVCAR-3 ovarian 98.4% | HS 578T breast 81.9% | NCI/ADR-RES ovarian 100%

Cc1ccc(-c2nc(-c3cn(C)c4ncccc34)cs2)cc1
inactive: HS 578T breast 13.7% [100 µM]
active: SR leukemia 3.67% [100 µM] | RPMI-8226 leukemia -7.33% [100 µM] | OVCAR-8 ovarian -3.32% [100 µM] | OVCAR-5 ovarian -5.34% [100 µM] | OVCAR-4 ovarian -21.5% [100 µM] | SK-OV-3 ovarian -33.7% [100 µM] | IGROV1 ovarian -0.0952% [100 µM] | OVCAR-3 ovarian -28.5% [100 µM] | NCI/ADR-RES ovarian -24.9% [100 µM]

Cc1nc2cc(O)c(O)cc2cc1Oc1ccc(NC(=O)Nc2ccc(Cl)c(Cl)c2)cc1
active: SR leukemia 8.95%
inactive: RPMI-8226 leukemia 75.7% | OVCAR-8 ovarian 47.7% | OVCAR-5 ovarian 122% | OVCAR-4 ovarian 67.7% | SK-OV-3 ovarian 44.9% | IGROV1 ovarian 67.1% | OVCAR-3 ovarian 67.9% | HS 578T breast 105% | NCI/ADR-RES ovarian 59%

CN1CCN(Cc2ccc(NC(=O)c3cncc(C#Cc4cnc(N)c5ccc(F)cc45)c3)cc2C(F)(F)F)CC1
active: SR leukemia -25.9% | RPMI-8226 leukemia 4.27% | SK-OV-3 ovarian -4.24% | IGROV1 ovarian 0.192%
inactive: OVCAR-8 ovarian 33.9% | OVCAR-5 ovarian 44.7% | OVCAR-4 ovarian 30.9% | OVCAR-3 ovarian 19.7% | HS 578T breast 11.4% | NCI/ADR-RES ovarian 35.3%

COc1ccccc1N(C(C)=O)C1=C(Cl)C(=O)c2ccccc2C1=O
inactive: OVCAR-8 ovarian 19.1% | OVCAR-5 ovarian 23.1% | OVCAR-4 ovarian 22.4% | SK-OV-3 ovarian 17.6% | IGROV1 ovarian 13.8% | HS 578T breast 42.7%
active: SR leukemia -13.9% | RPMI-8226 leukemia -19.2% | OVCAR-3 ovarian -23.3% | NCI/ADR-RES ovarian 0.618%

C=C1C(=O)O[C@H]2[C@H]1CC/C(COC(=O)/C=C\C(=O)NCc1ccc(Cn3c(=O)sn(CCCCC)c3=O)cc1)=C\CC[C@@]1(C)O[C@@H]21
inactive: SR leukemia 59.7% | OVCAR-8 ovarian 84.5% | OVCAR-5 ovarian 89% | OVCAR-4 ovarian 84.6% | SK-OV-3 ovarian 111% | IGROV1 ovarian 58% | OVCAR-3 ovarian 36% | HS 578T breast 98.2% | NCI/ADR-RES ovarian 98.8%
active: RPMI-8226 leukemia 8.85%

Cn1cc(-c2csc(-c3c[nH]c4ccc(F)cc34)n2)c2ccnc(Cl)c21
inactive: SR leukemia 44.4% | RPMI-8226 leukemia 52.9% | OVCAR-8 ovarian 80.5% | OVCAR-5 ovarian 127% | OVCAR-4 ovarian 47.2% | SK-OV-3 ovarian 74.3% | IGROV1 ovarian 70.5% | OVCAR-3 ovarian 73.4% | HS 578T breast 74.3% | NCI/ADR-RES ovarian 71.4%
